Compound activity: PubChem BioAssay, National Center for Advancing Translational Sciences (NCATS)
An excerpt weighted towards active compounds, which were near 0.9% of everything screened.
BLM helicase inh: qHTS Assay for Inhibitors of Bloom's syndrome helicase (BLM). hit rate 0.2% among 350,000. RecQ-like DNA helicase BLM (Homo sapiens), P54132. recombinant BLM DNA unwinding, fluorescence dequenching. Potency, µM (doses to about 56.1 µM), hits mostly inhibitors; further: nearly all actives have a fitted effect of over 35% in size
RGS12 GoLoco inh: qHTS Assay for Inhibitors of RGS12 GoLoco Motif Activity (Red Fluorophore); hit rate 0.44% among 230,000; Guanine nucleotide-binding protein G(i) subunit alpha-1 (Homo sapiens), P63096; Gai1:RGS12 GoLoco peptide FP, rhodamine, 10 min; Potency, µM (titrated, usually from 61.6 µM), actives largely listed as inhibitors; active means well fitted inhibition curve with a large enough effect, not every such curve was filed as active; inactive means no such curve, though single readings can be large or run the other way; further: nearly all actives have a fitted effect of over 30% in size
Target sequence (P63096 whole entry, looked up): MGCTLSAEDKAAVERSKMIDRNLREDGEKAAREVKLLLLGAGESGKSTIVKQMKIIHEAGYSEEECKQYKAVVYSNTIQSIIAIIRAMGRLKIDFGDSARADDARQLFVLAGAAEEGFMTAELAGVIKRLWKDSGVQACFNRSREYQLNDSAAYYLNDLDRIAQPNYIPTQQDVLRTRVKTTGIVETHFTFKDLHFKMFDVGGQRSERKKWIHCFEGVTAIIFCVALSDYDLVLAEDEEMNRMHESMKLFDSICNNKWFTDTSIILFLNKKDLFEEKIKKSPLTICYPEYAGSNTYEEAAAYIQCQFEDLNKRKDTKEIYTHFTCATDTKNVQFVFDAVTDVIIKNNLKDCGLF
TexasRed fluor: Total Fluorescence Counterscreen for Inhibitors of the Interaction of Thyroid Hormone Receptor and Steroid Receptor Coregulator 2; TRb/SRC2 Texas Red total fluorescence interference; Potency, µM (top dose mostly 106 µM); hit rate 0.29% among 280,000; active means well fitted curve in either direction with a large enough effect; inconclusive means small, poorly fitted or top-dose-only effect
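Human TRb ligand-binding domain at 0.6 uM with 20 nM Texas Red SRC2 peptide in Tris buffer containing 1 uM T3 and 5% DMSO, incubated with compound 5 h at ambient temperature. Total fluorescence (555/632 nm) calculated as parallel + 2 × perpendicular.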
TRb-SRC2 inh: qHTS for Inhibitors of the Interaction of Thyroid Hormone Receptor and Steroid Receptor Coregulator 2 | Thyroid hormone receptor beta (Homo sapiens), P10828 | TRbeta-SRC2 peptide binding, fluorescence polarization; receptor liganded with 1 µM T3 | Potency, µM (highest dose often 106 µM), actives largely listed as inhibitors | hit rate 0.065% among 280,000 | AID 1469, 2008; further: nearly all actives have a fitted effect of over 50% in size
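Polarization signal, normalized between peptide-alone and full complex controls, measured compound effects on T3-liganded human TRb LBD (0.6 uM) binding 20 nM Texas Red SRC2 peptide after 5 hr.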
RECQ1 inh-1: qHTS Assay for Inhibitors of RecQ-Like Dna Helicase 1 (RECQ1); ATP-dependent DNA helicase Q1 (Homo sapiens), P46063; RECQ1 DNA unwinding, red fluorescence kinetic read; Potency, µM (titrated, usually from 57.3 µM), actives largely listed as inhibitors; hit rate 0.54% among 240,000; AID 2549, 2010; further: nearly all actives have a fitted effect of over 30% in size
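50 nM RECQ1T1 preincubated 15 min with compound in Tris pH 8.0 buffer with MgCl2, DTT, Tween-20 and 2.5 ug/ml poly(dI-dC); started with 200 nM TAMRA/BHQ-2 forked duplex and 2 mM ATP. Unwinding read as fluorescence (525/598 nm), two reads 2 h apart.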
APE1 inh: qHTS Assay for Inhibitors of the Human Apurinic/apyrimidinic Endonuclease 1 (APE1); recombinant APE1, TAMRA/BHQ-2 abasic DNA cleavage fluorescence; Potency, µM (series often up to 65.8 µM), actives largely listed as inhibitors; hit rate 0.35% among 350,000; AID 2517, 2012; further: nearly all actives have a fitted effect of over 55% in size
Target sequence (P27695 whole entry, looked up): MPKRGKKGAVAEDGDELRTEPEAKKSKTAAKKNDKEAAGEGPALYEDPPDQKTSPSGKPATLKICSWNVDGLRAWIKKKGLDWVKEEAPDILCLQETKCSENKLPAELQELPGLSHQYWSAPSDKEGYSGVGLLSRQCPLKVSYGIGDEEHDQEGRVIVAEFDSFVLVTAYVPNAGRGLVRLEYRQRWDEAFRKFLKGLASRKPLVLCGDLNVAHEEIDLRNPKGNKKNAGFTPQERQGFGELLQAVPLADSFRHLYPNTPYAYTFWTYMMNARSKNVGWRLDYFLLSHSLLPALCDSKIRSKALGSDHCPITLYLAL
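Readout is kinetic fluorescence (ex 525, em 598 nm) from cleavage of 50 nM TAMRA/BHQ-2 THF abasic duplex by 0.75 nM APE1, compound added 15 min beforehand at RT.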
RECQ1 inh conf: Confirmation qHTS Assay for Inhibitors of RecQ-Like Dna Helicase 1 (RECQ1). Potency, µM (top dose mostly 229 µM), actives largely listed as inhibitors. RECQ1 helicase DNA unwinding, fluorescence. shares compounds with RECQ1 inh-1. hit rate 28% among 610. AID 2708, 2010; further: nearly all actives have a fitted effect of over 45% in size
ADP FP counter: Counterscreen for RECQ1 Inhibitors: ADP Fluorescence Polarization Displacement Assay; shares compounds with RECQ1 inh-1; ADP fluorescence polarization displacement counterscreen; Potency, µM (titrated, usually from 228 µM), hits mostly inhibitors; hit rate 27% among 530; AID 2711, 2010; further: nearly all actives have a fitted effect of over 45% in size
RECQ1 inh-2: Confirmation qHTS Assay for Inhibitors of RecQ-Like Dna Helicase 1 (RECQ1) - Round 2 Cherry Picks; shares compounds with RECQ1 inh-1; recombinant RECQ1 DNA unwinding, red fluorescence; Potency, µM (titrated, usually from 119 µM), actives largely listed as inhibitors; hit rate 15% among 1,100; AID 504841, 2011; further: nearly all actives have a fitted effect of over 50% in size
A number is an active result; - = inactive; ? = inconclusive; . = not tested or not shown; ! = not confirmed by another sample; [ ] = remark or other dose. Unless noted, the call rests on the fitted dose curve; in most records, active means well fitted curve in the direction sought with a large enough effect; inconclusive means small, poorly fitted or top-dose-only effect, or another doubt; inactive means no such curve, though single readings can be large; an effect the other way counts as inactive or inconclusive.

SMILES	BLM helicase inh	RGS12 GoLoco inh	TexasRed fluor	TRb-SRC2 inh	RECQ1 inh-1	APE1 inh	RECQ1 inh-2	others
C[C@@](N)(Cc1ccc(O)c(O)c1)C(=O)O	-	-	?	-	11.2µM!	1.41µM!	.	RECQ1 inh conf=?;ADP FP counter=?
O=C(O)c1cccc(-n2sc3ccccc3c2=O)c1	.	.	.	.	.	-	.
CCCCCc1c2c(cc(O)c1C(=O)O)OC(=O)c1c(cc(OC)cc1C(=O)CCCC)O2	-	-	-	-	?	-	?
[O-][n+]1c2c(nn1-c1ccccc1)/C(=N/O)CCC2	-	-	-	-	-	-	.
NC(=O)c1cccc(-c2noc(-c3ccccc3C(F)(F)F)n2)c1	.	.	.	.	.	-	.
O=C(O)C(NC(=O)C1CCCN1C(=O)OCc1ccccc1)c1ccccc1 (stereo unspecified)	-	.	.	.	.	-	.
Cc1cc2ccccc2n1CCNC(=O)c1ccc(S(=O)(=O)N2CCCCC2)cc1	-	-	44.7µM[fluorescent]	-	28.2µM	?	79.4µM
CNc1ccc(Br)cc(C(=O)/C=C/c2ccc(OC)cc2)c1=O	?	-	-	-	?	?	-
CC(=O)OCCNc1nc(-c2ccccc2)nc2ccccc12	-	-	-	-	?	-	-
c1coc(-c2nn3c(-c4ccco4)nnc3s2)c1	-	-	-	-	?	?	?
Cc1ccc(S(=O)(=O)N=C=O)cc1	.	.	-	-	.	.	.
O=C(NC(Cc1ccccc1)C(=O)O)c1ccc(S(=O)(=O)N2CCCCC2)cc1 (stereo unspecified)	-	-	-	-	-	-	.	RECQ1 inh conf=-;ADP FP counter=?
CC(C)(C)C1CCC(C(=O)OCC(=O)c2ccc[nH]2)CC1 (stereo unspecified)	-	-	-	-	?	-	-
CC(=O)Oc1ccc(C(=O)Nc2cccc(C(=O)c3cccc(NC(=O)c4ccc(OC(C)=O)cc4)c3)c2)cc1	-	-	-	-	14µM	-	?
O=S(=O)(c1ccc(S(=O)(=O)N2CCCC2)cc1)N1CCCCC1	-	.	.	.	.	-	.
O=C(CN1CCN(S(=O)(=O)c2ccc(F)cc2)CC1)c1ccc(O)c(O)c1	-	-	-	-	40µM	4µM	-
CC(=O)Cn1c2ccccc2n2nc(CCC(=O)O)c(=O)nc12	-	-	-	-	-	-	.
CC1(C(=O)O)NCCc2cc(O)c(O)cc21 (stereo unspecified)	.	-	-	-	6.3µM	5.6µM	.	RECQ1 inh conf=?;ADP FP counter=3.2µM
Cc1ccc(S(=O)(=O)/N=C2/NC(=O)/C(=C\c3ccco3)S2)cc1	-	-	-	-	?	-	-
Cc1ccc(-c2nc3scc(CCNS(=O)(=O)c4c(C)noc4C)n3n2)cc1	-	.	-	-	.	.	.
Cc1ccc2c(c1)c(C)cc[n+]2Cc1ccccc1	-	.	-	-	-	-	.
CNc1ccc(Br)cc(C(=O)/C=C/c2ccc3c(c2)OCO3)c1=O	-	-	-	-	?	?	?
COc1cccc(-c2cc(=O)c3cc(NC(=O)c4cccnc4)ccc3[nH]2)c1	-	-	-	-	-	-	.
c1csc(Cc2nn3c(-c4n[nH]c5c4CCC5)nnc3s2)c1	-	-	-	-	14.1µM	-	-	ADP FP counter=-
O=C(CCn1nnc2ccccc2c1=O)NCC1CCC(C(=O)O)CC1 (stereo unspecified)	-	-	-	-	-	?	.	RECQ1 inh conf=-;ADP FP counter=-
SMILES	BLM helicase inh	RGS12 GoLoco inh	TexasRed fluor	TRb-SRC2 inh	RECQ1 inh-1	APE1 inh	RECQ1 inh-2	others
Cc1oc2c(O)c(O)ccc2c(=O)c1-c1ccc(Cl)cc1	-	.	.	.	.	-	.
Nc1ccccc1C(=O)C[C@@H](N)C(=O)O	.	-	-	-	-	-	.
CC(C)(C)NS(=O)(=O)c1ccc2nc(NC(=O)c3ccc(N4C(=O)CCC4=O)cc3)sc2c1	-	-	-	-	-	-	.	RECQ1 inh conf=-;ADP FP counter=-
COC(=O)Nc1ccc(S(=O)(=O)N2CCCC(C(=O)N3CC(C)OC(C)C3)C2)cc1 (stereo unspecified)	-	-	-	-	-	-	.	RECQ1 inh conf=-;ADP FP counter=-
NC(=O)c1cc(N)ccc1N1CCCCC1	-	-	-	-	-	-	.
N[C@H](C(=O)O)[C@@H]1CC(Cl)=NO1	.	.	.	.	.	-	.
Cc1cc(C)n(CCc2nc(-c3ccco3)cs2)n1	?	-	-	-	35.5µM	?	?
CCOC(=O)c1cc2c(=O)n3ccccc3nc2n(Cc2ccco2)c1=NC(=O)c1ccc(OC)cc1	?	-	-	-	?	-	-
O=[N+]([O-])c1cc(Cl)ccc1Nc1nc(Nc2ccc(Cl)cc2[N+](=O)[O-])nc(N2CCOCC2)n1	.	.	.	.	.	.	.	RECQ1 inh conf=-
O=c1cc(-c2ccc(O)cc2)oc2c(-c3c(O)cc(O)c4c(=O)cc(-c5ccc(O)cc5)oc34)c(O)cc(O)c12	.	.	.	.	.	-	.
CCCN1C(=O)/C(=C/c2ccc(C)o2)SC1=Nc1ccc(OC)cc1	-	-	-	-	?	-	-
Cc1oc2ncn(C)c(=O)c2c1C(=O)N(Cc1ccccc1)C(C)C	-	.	-	-	.	.	.
CC(C)CC(C)(O)C#CC(C)(O)CC(C)C (stereo unspecified)	.	.	-	-	.	.	.
CCOC(=O)c1cc2c(=O)n3ccccc3nc2n(Cc2ccco2)c1=NC(=O)c1cccc(OC)c1	?	-	-	-	-	-	.
NC(=O)C1CCN(c2nc(-c3cccc4sc5ccccc5c34)cs2)CC1	.	.	.	.	.	-	.
